Many of the other results were omitted from the sample, so hits are more common in it than they were.
CBX7 AlphaScr: inhibitors of human CBX7 binding to H3K27me3 peptide; normalised signal (fraction of DMSO) (no concentration beside the values); O95931; AlphaScreen His6-CBX7 / biotin-H3K27me3 peptide binding; stronger effect = lower value; hit rate 1.1% among 66,000; in the data active means normalised signal below about 0.5
Target sequence (O95931 whole entry, looked up): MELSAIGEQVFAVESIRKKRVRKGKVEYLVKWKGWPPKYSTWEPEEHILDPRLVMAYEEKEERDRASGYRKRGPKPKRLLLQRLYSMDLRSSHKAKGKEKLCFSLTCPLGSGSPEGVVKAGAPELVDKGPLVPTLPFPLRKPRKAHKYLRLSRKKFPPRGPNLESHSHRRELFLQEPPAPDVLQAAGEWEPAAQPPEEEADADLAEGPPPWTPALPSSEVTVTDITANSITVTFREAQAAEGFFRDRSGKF
Numbers without * were called inactive.

SMILES | CBX7 AlphaScr
COc1cc(OC)cc(-c2nnc(NC(=O)c3ccc(S(=O)(=O)N(C)Cc4ccccc4)cc3)o2)c1 | 0.0762*
CCc1nnc(NC(=O)Nc2ccc(OC)cc2)s1 | 1.03
O=C(CNC1CCCCC1)Nc1c2c(nc3c1CCC3)CCC2 | 0.565
Cc1ccc(OCc2nc(C#N)c(N3CCCCCC3)o2)cc1 | 0.398*
Cc1ccc(C)c(CSc2nc3ccncc3n2CC(=O)N(C)C2CCCCC2)c1 | 1.05
COc1ccc(CNC(=O)CN2C(=O)COc3ccc(C(C)(C)C)cc32)c(OC)c1 | 0.663
COc1cc(OC)cc(-c2nnc(NC(=O)c3ccc(S(=O)(=O)N4CCCC(C)C4)cc3)o2)c1 (stereo not given) | 1.06
COc1ccccc1NC(CNS(=O)(=O)c1ccccc1)c1ccccc1 (stereo not given) | 0.47*
CCC1CCCCN1S(=O)(=O)c1ccc2[nH]c(=O)cc(C(=O)NC3CCCCCCC3)c2c1 (stereo not given) | 0.847
CC(C)CNc1ncnc2ccc(Br)cc12 | 1.07
O=C(Cn1ccc2ccccc2c1=O)NCC(=O)N1CCN(c2ccccc2)CC1 | 0.98
COc1ccc(-c2[nH]c(-c3ccc(OC)c(OC)c3)nc2SCC(=O)Nc2ccc(F)cc2)cc1 | 0.9
CCOC(=O)C1CCN(C(=O)CCc2c(C)nc3cc(-c4cccc(F)c4)nn3c2C)CC1 | 0.846
CCCC(=O)NC(c1ccc(C(C)C)cc1)c1cc(Cl)c2cccnc2c1O (stereo not given) | 0.823
O=C(NCCCN1CCN(Cc2ccccc2)CC1)c1cc2c(s1)-c1ccccc1OC2 | 1.15
CCN1C(=O)CC(c2ccc(OC)c(OC)c2)Sc2ccccc21 (stereo not given) | 0.887
Cc1[nH]c2ccc(-c3nnc(SCCO)n3-c3ccc(Br)cc3)cc2c1C | 0.455*
COc1cc(OC)cc(-c2nc(-c3ccccc3)c(-c3ccc(F)cc3)[nH]2)c1 | 0.877
COc1ccc(-c2n[nH]c(C)c2-c2ccccc2)c(O)c1 | 0.697
COCCN(CCOC)S(=O)(=O)c1ccc(C(=O)Nc2nnc(COC)o2)cc1 | 0.583
CCn1c(=O)cc(OCC(=O)Nc2ccccc2C)c2ccccc21 | 1.05
CCCN1CCCc2cc(CN(CCCN3CCOCC3)C(=O)Nc3ccc(CC)cc3)ccc21 | 0.523
Cc1ccccc1-c1nnc(SCC(=O)N2CCC(C)CC2)o1 | 0.957
Cc1cc(C)cc(N2CC(c3nc4ccccc4n3CC(C)C)CC2=O)c1 (stereo not given) | 0.982
CCCCN1C(=O)C(O)(CC(=O)c2ccc(C(C)C)cc2)c2cc(Br)ccc21 (stereo not given) | 0.657
SMILES | CBX7 AlphaScr
CCc1nnc(NC(=O)c2ccc(S(=O)(=O)N(CC)c3ccccc3)cc2)o1 | 0.0735*
O=C(Nc1ccc2oc(-c3ccncc3)nc2c1)c1ccc(-c2ccc(F)cc2)o1 | 0.405*
CC(C)(C)NCC(=O)Nc1c2c(nc3c1CCC3)CCCC2 | 1.01
CCOC(=O)c1[nH]cnc1C(=O)Nc1ccc(OC)cc1 | 0.066*
O=C(NCc1cccc(Cl)c1)c1cc2c(s1)-c1ccccc1OC2 | 1.34
COc1ccc(Cc2noc(-c3cc(-c4ccc(F)cc4)nc4ccccc34)n2)cc1 | 1.34
Cc1cc(C)c(N2CC(c3nc4ccccc4n3C)CC2=O)c(C)c1 (stereo not given) | 1.05
CN1CCN(C(=O)c2cn(C3CCCCC3)c(=O)c3c2c2ccccc2n3C)CC1 | 1.05
COc1ccc(Nc2nc(N3CCCC3)c3ccccc3n2)cc1 | 0.493*
CCN1CCCc2cc(CN(C(=O)Nc3ccc(C)c(C)c3)C3CCCC3)ccc21 | 0.438*
O=C(c1ccc2c(c1)N(Cc1ccc(F)cc1)CCS2)N1CCN(c2ccccc2)CC1 | 0.76
COCCCNC(=O)C1CCN(c2nn3c(=O)cc(C)nc3s2)CC1 | 1.09
Cc1ccn2c(Nc3ccccc3)c(-c3cccnc3)nc2c1 | 0.942
O=C([C@H](Cc1ccccc1)N1Cc2ccccc2C1=O)N1CCN(c2ccccn2)CC1 | 1.05
COCCCNc1ncnc2c1c(-c1ccccc1)cn2-c1ccc(Br)cc1 | 1.05
COCCNC(=O)c1nn(-c2ccccc2OC)c(=O)c2ccccc12 | 1.01
CCOc1ccc2nc(N3CCCC(C(=O)NCCCN4CCN(C)CC4)C3)sc2c1 (stereo not given) | 0.437*
Cc1ccc2ccc(NC(=O)c3ccccc3F)cc2n1 | 1.01
COc1ccccc1NC(=O)NCCN1CCN(c2cccc(Cl)c2)CC1 | 1.02
CC(c1ccccn1)N(C(=O)Nc1ccc(Cl)cc1)C1CCCCC1 (stereo not given) | 0.864
COC(=O)c1ccc(Nc2nc(N3CCN(C)CC3)c3ccccc3n2)cc1 | 1.04
CC(=O)Nc1ccc(Oc2ncnc3sc4c(c23)CCCC4)cc1 | 1.02
Cc1c(C(=O)N(Cc2ccc(Cl)cc2)C2CCS(=O)(=O)C2)oc2ccccc12 (stereo not given) | 0.863

Source: PubChem BioAssay
